“And” between values parts separate entries of the source, which are not always exact repeats. Equal entries are not always repeated. Some compounds were tested as several samples or in several runs, with calls that do not always agree. The source made the active and inactive calls. How the source made its calls: active means hit-call score of the fitted dose curve at least 0.9, where 1 is the maximum; inactive means score below 0.9.

Read-out in the experiment: Vascular cell adhesion molecule 1 (VCAM1), VCAM1 (gene 7412)
The experiment is described as follows: BSK_IMphg_VCAM1: BioMAP Diversity Plus: IMphg Assay for Vascular cell adhesion molecule 1 (VCAM1) Biomarker Activity (AID 2284286). The following applies: primary human endothelial cells with macrophages. As to the method: BSK_IMphg is a cell-based, multiplexed-readout assay that uses venular endothelial cells and macrophages, a human vascular primary cell, with measurements taken at 24 hours after chemical dosing in a microplate: 96-well plate.BSK_IMphg_VCAM1 is an assay component measured in the BSK_IMphg assay. It measures VCAM-1 antibody related to regulation of gene expression using ELISA technology.Data from the assay component BSK_IMphg_VCAM1 was analyzed at the endpoint, BSK_IMphg_VCAM1, in the positive analysis fitting direction relative to DMSO as the negative control and baseline of activity. Using a type of binding reporter, gain or loss-of-signal activity can be used to understand protein changes. To generalize the intended target to other relatable targets, this assay endpoint is annotated to the 'cell adhesion molecules' intended target family, where the subfamily is 'Immunoglobulin CAM'.
The levels of cell surface (or secreted, indicated by the prefix "s") biomarker endpoints were measured by ELISA. Overt cytotoxicity to cells in confluent adherent cultures (all systems other than the BT system) was assessed by measuring total protein levels using sulforhodamine B (SRB) staining in parallel cultures at the time of biomarker measurements, indicated as SRB endpoints. For proliferation assays for adherent cell types, individual cell types are cultured at sub-confluence and relative cell numbers quantified by SRB staining at time points optimized for each system (48 h: 3C and CASM3C systems; 72 h: BT and HDF3CGF systems; 96 h: SAg system). SRB was performed by staining cells with 0.1% SRB after fixation with 10% TCA and reading wells at 560 nm.Viability and proliferation of PBMC (T cells) was quantified by Alamar Blue reduction for the SAg and BT systems. For PBMC viability (referred to as PBMC Cytotoxicity within the assay endpoint names), cells were plated (75,000/well in a 96-well plate) and then chemical samples added for 1 h before addition of activators, SEB and TSST-1 (20 ng/mL final concentration each). Cells were incubated for 90 h. Then, Alamar Blue (20 uL/well) (Invitrogen, Cat DAL1100) was added for 6 h, and the plates were read with a fluorescence microplate reader at 546/580 nm (excitation/emission). For PBMC proliferation, cells were plated and activated as above but incubated for only 16 h prior to addition of Alamar Blue. Plates were read after 6 h.
Regarding `O=C(O)C(F)(F)C(F)(F)C(F)(F)C(F)(F)C(F)(F)C(F)(F)C(F)(F)C(F)(F)C(F)(F)C(F)F`, the result was inactive and the AC50 was 52.7 µM (active).

On to `Cc1ccc(S(=O)(=O)OCC(F)(F)C(F)(F)C(F)(F)C(F)(F)C(F)(F)C(F)F)cc1`, for which the result was inactive.

On to `O=C(O)C(F)(F)C(F)(F)C(F)(F)C(F)(F)C(F)(F)C(F)(F)C(F)(F)C(F)(F)Cl`, for which the AC50 is 48.5 µM (active) and 45.7 µM (active).

`NC(=O)C(F)(F)C(F)(F)C(F)(F)C(F)(F)F`: the outcome was inactive.

With `C=C(C)C(=O)OCC(F)(F)C(F)(F)C(F)(F)C(F)(F)C(F)(F)C(F)(F)C(F)(F)F`, the result was inactive.

For `C=CC(F)(F)C(F)(F)C(F)(F)C(F)(F)C(F)(F)C(F)(F)C(F)(F)C(F)(F)F`, the outcome was inactive.

As to `O=S(=O)(O)C(F)(F)C(F)(F)C(F)(F)C(F)(F)C(F)(F)C(F)(F)C(F)(F)F`, the result was inactive.

Consider `OCCCC(F)(F)C(F)(F)C(F)(F)C(F)(F)C(F)(F)C(F)(F)C(F)(F)F`, for which the outcome was inactive and the AC50 was 54.6 µM (active).

Turning to `COC(=O)CCC(F)(F)C(F)(F)C(F)(F)C(F)(F)F`, the result was inactive.

In the case of `FC(F)(I)C(F)(F)C(F)(F)C(F)(F)I`, the AC50 was 54 µM (active) and the result was inactive.

With `O=C(CC(=O)C(F)(F)C(F)(F)F)C(F)(F)F`, the outcome was inactive.

On to `FC(F)(F)C(F)(F)C(F)(F)C(F)(F)C(F)(F)C(F)(F)CC1CO1` (stereo not given), for which the outcome was inactive.

Regarding `OCC(F)(F)C(F)(F)C(F)(F)F`, the outcome was inactive.

`FC(F)(F)C(F)(F)C(F)(F)N(C(F)(F)C(F)(F)C(F)(F)F)C(F)(F)C(F)(F)C(F)(F)F`: the result was inactive.

Consider `FC(F)(F)C(F)(F)C(F)(F)C(F)(F)C(F)(F)CCI`, for which the outcome was inactive.

For the compound `O=C(O)C(F)(F)C(F)(F)C(F)(F)C(F)(F)C(F)(F)C(F)(F)C(F)(F)C(F)(F)C(F)(F)C(F)(F)C(F)(F)C(F)(F)F`, the AC50 was 15.2 µM (active) and 19.4 µM (active).

In the case of `O=C(O)C=C(C(F)(F)F)C(F)(F)F`, the AC50 is 30 µM (active) and the result was inactive.

`FC(F)(F)C(F)(F)C(F)(F)CI`: the result was inactive.

Consider `O=C(O)C(F)(F)C(F)(F)F`, for which the outcome was inactive.

For the compound `FC(F)(F)C(F)(F)C(F)(F)C(F)(F)C(F)(F)C(F)(F)C(F)(F)C(F)(F)CCS`, the outcome was inactive.

As to `FC1CC(F)(F)C(F)(F)C1(F)F` (stereo not given), the outcome was inactive.

As to `CCO[Si](CCC(F)(F)C(F)(F)C(F)(F)C(F)(F)C(F)(F)C(F)(F)F)(OCC)OCC`, the result was inactive.

As to `O=C(O)C(F)(F)C(F)(F)C(F)F`, the outcome was inactive.

With `O=C(Cl)C(F)(F)C(F)(F)C(F)(F)C(F)(F)C(F)(F)C(F)(F)C(F)(F)C(F)(F)F`, the AC50 is 35.9 µM (active) and 46.8 µM (active) and 46.3 µM (active).

On to `CC(C)(C)C(=O)CC(=O)C(F)(F)C(F)(F)C(F)(F)F`, for which the outcome was inactive.

Consider `N=C(N)C(F)(F)C(F)(F)C(F)(F)C(F)(F)C(F)(F)C(F)(F)C(F)(F)F`, for which the AC50 was 41.4 µM (active) and the result was inactive.

Regarding `OCC(F)(F)C(F)(F)C(F)(F)C(F)F`, the outcome was inactive.

As for `C=CC(=O)OCC(F)(F)C(F)(F)C(F)(F)C(F)(F)COC(=O)C=C`, the AC50 is 30.4 µM (active) and 23.4 µM (active).

For the compound `FC(F)(F)C(F)(F)C(F)(F)C(F)(F)C(F)(F)C(F)(F)C(F)(F)I`, the outcome was inactive.

Turning to `O=C(O)C(F)(F)C(F)(F)OC(F)(F)F`, the outcome was inactive.

Take `O=S(=O)(OCC(F)F)C(F)(F)F`: the result was inactive.

For the compound `O=C(O)C(F)(OC(F)(F)C(F)(OC(F)(F)C(F)(OC(F)(F)C(F)(F)C(F)(F)F)C(F)(F)F)C(F)(F)F)C(F)(F)F` (stereo not given), the result was inactive.

Take `O=C(O)C(F)(OC(F)(F)C(F)(OC(F)(F)C(F)(F)C(F)(F)F)C(F)(F)F)C(F)(F)F` (stereo not given): the outcome was inactive.

As for `C=CC(F)(F)C(F)(F)C(F)(F)C(F)(F)C(F)(F)C(F)(F)C(F)(F)C(F)(F)C=C`, the outcome was inactive.

Turning to `FC(F)(F)C(F)(F)C(F)(F)C(F)(F)C(F)(F)C(F)(F)C(F)(F)C(F)(F)F`, the result was inactive.

These data come from PubChem BioAssay (EPA / NIEHS).
